Results as given in the supplement of paper PMC12669032.

System: Akkermansia muciniphila
Assay: growth AUC relative to DMSO control (median of replicates) (fraction); higher = more growth (less inhibition), active = hit call of the paper
Conditions: 20 µM; 24 h;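 active = AUC reduced over 20% with Padj below 0.05 in at least 2 of 3 replicates; inactive = otherwise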
Procedure, shortened: (§1)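 Gut bacteria were grown singly in mGAM at 37 °C without oxygen, from OD600 0.05, alongside 20 µM compound in 1% DMSO, and OD600 was read each hour for 24 h. Area under the growth curve was normalised to the median of solvent-only wells per plate, or to row and column medians on the industrial chemical plate. The minimum OD was set to 0 beforehand, and the reported value is the median of three biological replicates grown on separate days.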

| Structure (SMILES) | growth AUC |
| --- | --- |
| NC(=O)Cc1cccc2ccccc12 | 1.01 (inactive) |
| CC(C)c1ccccc1 | 0.937 (inactive) |
| CCCCCCCCSCCO | 1.06 (inactive) |
| CN(C)C(=O)Nc1ccc(Cl)c(Cl)c1 | 0.951 (inactive) |
| c1ccc(Nc2ccccc2)cc1 | 0.883 (inactive) |
| CC1=C(C(=O)Nc2ccccc2)CCCO1 | 0.955 (inactive) |
| CCOC(=O)C(C)Oc1ccc(Oc2nc3ccc(Cl)cc3o2)cc1 (racemic) | 1.1 (inactive) |
| O.O=C(Nc1ccc([N+](=O)[O-])cc1Cl)c1cc(Cl)ccc1O | 0.828 (inactive) |
| CN(C)C(N)=O | 1.05 (inactive) |
| COC(=O)c1c(Cl)nn(C)c1S(=O)(=O)NC(=O)Nc1nc(OC)cc(OC)n1 | 0.984 (inactive) |
| N#Cc1ccccc1NC(=O)c1snc(Cl)c1Cl | 1.07 (inactive) |
| COCC(=O)N(c1c(C)cccc1C)C(C)C(=O)O (stereo not given) | 1.09 (inactive) |
| COCCN(C(=O)CO)c1c(C)cccc1C(=O)O | 1.23 (inactive) |
| CNC(=O)Nc1nc2ccccc2s1 | 0.957 (inactive) |
| O=C(O)COc1ccc(Cl)c2cccnc12 | 0.981 (inactive) |
| CC(C)([CH2][Sn]([CH2]C(C)(C)c1ccccc1)([CH2]C(C)(C)c1ccccc1)[O][Sn]([CH2]C(C)(C)c1ccccc1)([CH2]C(C)(C)c1ccccc1)[CH2]C(C)(C)c1ccccc1)c1ccccc1 | 1.07 (inactive) |
| CN(C)C(=O)Nc1ccc(Oc2ccc(Cl)cc2)cc1 | 0.943 (inactive) |
| CCc1ccc(O)cc1 | 0.993 (inactive) |
| Cc1nn(C)c(F)c1C(=O)Nc1ccccc1C(C)CC(C)C (stereo not given) | 0.94 (inactive) |
| CCc1cccc(C)c1NC(=O)C(=O)O | 0.965 (inactive) |
| CCCCC(CC)COC(=O)COc1ccc(Cl)cc1C (stereo not given) | 1.15 (inactive) |

System: Bacteroides caccae
Assay: as above
Conditions: 20 µM; 24 h
Procedure, shortened: as §1

| Structure (SMILES) | growth AUC |
| --- | --- |
| CC(C)c1cccc2c(=O)c3ccccc3sc12 | 0.922 (inactive) |
| CP(=O)(O)CCC(=O)O | 0.975 (inactive) |
| ClC(COCC(Cl)C(Cl)(Cl)Cl)C(Cl)(Cl)Cl (stereo not given) | 0.969 (inactive) |
| CCc1cccc(C)c1N(C(=O)CS(=O)(=O)[O-])C(C)COC.[Na+] (stereo not given) | 0.952 (inactive) |
| COCC(=O)N(c1c(C)cccc1C(=O)O)C(C)C(=O)O (stereo not given) | 1.02 (inactive) |
| COC(=O)C(C)Oc1ccc(Oc2ccc(C(F)(F)F)cn2)cc1 (stereo not given) | 0.979 (inactive) |
| O=S(Cc1ccc(Cl)cc1)c1ccc(Cl)cc1 (stereo not given) | 0.961 (inactive) |
| O=C(O)c1ccc(Cl)cc1Cl | 1.03 (inactive) |
| Nc1ccc(S(=O)(=O)Nc2cnc3ccccc3n2)cc1 | 1.01 (inactive) |
| COC(=O)c1ccc(CNS(C)(=O)=O)cc1S(=O)(=O)NC(=O)Nc1nc(OC)cc(OC)n1 | 0.988 (inactive) |
| CC(C)(NC(=O)NCc1ccccc1Cl)c1ccccc1 | 1 (inactive) |
| CCC(C)Nc1nc(N)nc(Cl)n1 (stereo not given) | 0.906 (inactive) |
| Cc1cccc(C)c1N(C(=O)CCl)C1CCOC1=O (stereo not given) | 0.802 (inactive) |
| CC(C)(NC(=O)C(Br)C(C)(C)C)c1ccccc1 (stereo not given) | 1.01 (inactive) |
| O=C(O)Cc1cccc2ccccc12 | 0.985 (inactive) |
| NC(Cn1cncn1)C(=O)O (stereo not given) | 0.985 (inactive) |
| CCc1nc2ncnn2c(N)c1CCCCCC(=O)O.Cl | 1.03 (inactive) |
| Cn1cc(C(=O)Nc2ccccc2-c2cc(F)c(F)c(F)c2)c(C(F)F)n1 | 0.995 (inactive) |
| NC(=O)Cc1cccc2ccccc12 | 1 (inactive) |
| CC(C)c1ccccc1 | 1.02 (inactive) |

| Structure (SMILES) | growth AUC |
| --- | --- |
| CCCCCCCCSCCO | 0.954 (inactive) |
| CN(C)C(=O)Nc1ccc(Cl)c(Cl)c1 | 0.995 (inactive) |
| c1ccc(Nc2ccccc2)cc1 | 1.01 (inactive) |
| CC1=C(C(=O)Nc2ccccc2)CCCO1 | 0.992 (inactive) |
| CCOC(=O)C(C)Oc1ccc(Oc2nc3ccc(Cl)cc3o2)cc1 (racemic) | 0.973 (inactive) |
| O.O=C(Nc1ccc([N+](=O)[O-])cc1Cl)c1cc(Cl)ccc1O | 0.0261 (active) |
| CN(C)C(N)=O | 0.949 (inactive) |
| COC(=O)c1c(Cl)nn(C)c1S(=O)(=O)NC(=O)Nc1nc(OC)cc(OC)n1 | 1.04 (inactive) |
| N#Cc1ccccc1NC(=O)c1snc(Cl)c1Cl | 0.956 (inactive) |
| COCC(=O)N(c1c(C)cccc1C)C(C)C(=O)O (stereo not given) | 0.998 (inactive) |
| COCCN(C(=O)CO)c1c(C)cccc1C(=O)O | 0.963 (inactive) |
| CNC(=O)Nc1nc2ccccc2s1 | 0.953 (inactive) |
| O=C(O)COc1ccc(Cl)c2cccnc12 | 1.03 (inactive) |
| CC(C)([CH2][Sn]([CH2]C(C)(C)c1ccccc1)([CH2]C(C)(C)c1ccccc1)[O][Sn]([CH2]C(C)(C)c1ccccc1)([CH2]C(C)(C)c1ccccc1)[CH2]C(C)(C)c1ccccc1)c1ccccc1 | 0.969 (inactive) |
| CN(C)C(=O)Nc1ccc(Oc2ccc(Cl)cc2)cc1 | 0.863 (inactive) |
| CCc1ccc(O)cc1 | 0.884 (inactive) |
| Cc1nn(C)c(F)c1C(=O)Nc1ccccc1C(C)CC(C)C (stereo not given) | 0.97 (inactive) |
| CCc1cccc(C)c1NC(=O)C(=O)O | 1.01 (inactive) |
| CCCCC(CC)COC(=O)COc1ccc(Cl)cc1C (stereo not given) | 0.995 (inactive) |
